Measured values: PubChem BioAssay AID540259 (Broad Institute, 2011)
Entries with a potency or affinity are not part of this list. Active and inactive are the calls of the source.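 Rule for the calls: active = cell killing, meaning signal decrease, with fitted half-maximal dose at or below ten times the top valid tested dose; inconclusive = poor fit, or flat curve with 30 to 70% signal loss; inactive = the rest.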

Assay: ATP-based viability loss in HeLa cells – cell-based, CellTiter-Glo luminescence, cherry-pick samples, cytotoxicity control for MITF activator project, dose response (AID 540259)
Conditions: 24 h; series mostly up to 35 µM

| Structure (SMILES) | outcome |
| --- | --- |
| Cn1cc(Br)c(C(=O)Nc2sc3c(c2C(N)=O)CCCC3)n1 | inactive |
| COc1ccc(-n2nc(C(=O)NCC(=O)N3CCN(c4ccccc4)CC3)c3ccccc3c2=O)c(OC)c1 | inactive |
| COc1ccc(/C=C2\SC(=O)N(CCNC(=O)C3CC4C=CC3C4)C2=O)cc1 (configuration not stated) | inactive |
| CC(C)c1ccc(CNc2ncc(Br)cn2)cc1 | inactive |
| CC(=O)NCCC1CCCCN1C(=O)c1cc(COc2cc(C)ccc2C)on1 (configuration not stated) | inactive |
| Oc1oc(-c2ccccc2)nc1C=NCc1ccccc1 | inactive |
| Cc1ccc(NC(=O)Nc2ccc3c(c2)OCO3)c(OC(F)F)c1 | inactive |
| O=C(NOCc1ccccc1)OCc1ccccc1 | inactive |
| COc1ccc(NC(=O)Nc2ccc(Br)cn2)cc1 | inactive |
| Cc1ccc(N(O)C(=O)NCCCCNC(=O)N(O)c2ccc(C)cc2)cc1 | inactive |
| CC(=O)c1sc(NC(=O)c2ccccc2F)nc1-c1ccccc1 | inactive |
| COc1ccc(NC(=S)c2ccccc2)cc1 | inactive |
| Cc1ccc2cc(NC(=O)c3ccccc3C)ccc2n1 | inactive |
| C/C(=N\O)c1ccc(N2C(=O)C3CC=C(Cl)CC3C2=O)cc1 (configuration not stated) | inactive |
| Cc1[nH]n(-c2cccc(Cl)c2)c(=O)c1C=NCC(C)C | inactive |
| NC(=O)c1ccc(-c2noc(-c3cccc(Cl)c3)n2)cc1 | inactive |
| CCCCN(C(=O)Cc1cccs1)c1nnc(-c2cccnc2)s1 | inactive |
| c1ccc(-c2ccc3[nH]ccc3c2)cc1 | inactive |
| COC(=O)Cc1ccc(NC(=O)c2ccc(C)c(C)c2)cc1 | inactive |

| Structure (SMILES) | outcome |
| --- | --- |
| O=C(Nc1cccnc1)c1cc(-c2ccc(Cl)cc2)on1 | inactive |
| Clc1ccc(-n2nnc(-c3cccnc3Cl)n2)cn1 | inactive |
| Cc1ccc2cc(/C=N/Nc3ccc(C(=O)O)cc3)c(Cl)nc2c1 | inactive |
| N#Cc1ccsc1NC(=O)CCc1ccccc1 | inactive |
| COC(=O)Cc1csc(Nc2ccccc2Cl)n1 | inactive |
| C/C(=N\OC(=O)Nc1ccccc1)c1ccc(C)cc1 | inactive |
| COc1ccc(-c2cc(C(=O)Nc3ccccc3F)on2)cc1 | inactive |
| c1ccc2c(c1)CC/C2=N/Nc1nc2ccccc2[nH]1 | inactive |
| Cc1ccc2c(CN3CCC(C)CC3)cc(=O)oc2c1C | inactive |
| Cc1cccc(C(=O)Nc2ccn(C)n2)c1 | inactive |
| CC(C)C(=O)Nc1cccc(-c2cnc3ccccc3n2)c1 | inactive |
| Cc1ccccc1-c1nc(Cc2ccccc2)no1 | inactive |
| O=C(NCC1CC1)Nc1ccc(Cl)cc1 | inactive |
| C/C(=N/NC(=O)c1ccncc1)c1ccc(NC(=O)c2ccc(Cl)cc2Cl)cc1 | inactive |
| COc1ccc2sc(NCc3ccccc3)nc2c1 | inactive |
| O=C(Nc1ccc(Br)cc1F)c1ccc2nsnc2c1 | inactive |
| Cc1nc2ccccc2nc(=O)c1NNc1ccccc1 | inactive |
| COC(=O)C(Cc1ccc(O)cc1)N1Cc2ccccc2C1=O (configuration not stated) | inactive |
